Source: PubChem BioAssay (NCI)
Compounds without any hit were thinned out: in the full panel of roughly 83,000, 20% have a hit.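 For each line, cells grew in 96-well plates with the test compound present at a single concentration for 48 hours.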 Unmarked numbers belong to inactive results. Active and inactive are the calls of the source. Rule for the calls: active = growth percent below 10; inactive = the rest.

How the values were obtained:
Assay in all cases: NCI-60 one-dose screen, 48 h (100 = growth as untreated, 0 = no growth, -100 = all killed)
Conditions in all cases: 10 µM unless noted
SR leukemia = system: SR leukemia
RPMI-8226 leukemia = system: RPMI-8226 leukemia
OVCAR-8 ovarian = system: OVCAR-8 ovarian
OVCAR-5 ovarian = system: OVCAR-5 ovarian
OVCAR-4 ovarian = system: OVCAR-4 ovarian
SK-OV-3 ovarian = system: SK-OV-3 ovarian
IGROV1 ovarian = system: IGROV1 ovarian
OVCAR-3 ovarian = system: OVCAR-3 ovarian
HS 578T breast = system: HS 578T breast
NCI/ADR-RES ovarian = system: NCI/ADR-RES ovarian
T-47D breast = system: T-47D breast
BT-549 breast = system: BT-549 breast
MDA-MB-435 melanoma = system: MDA-MB-435 melanoma
SW-620 colon = system: SW-620 colon
MCF7 breast = system: MCF7 breast
HCT-116 colon = system: HCT-116 colon
HCC-2998 colon = system: HCC-2998 colon
KM12 colon = system: KM12 colon

Structure (SMILES) | growth (SR leukemia) | growth (RPMI-8226 leukemia) | growth (OVCAR-8 ovarian) | growth (OVCAR-5 ovarian) | growth (OVCAR-4 ovarian) | growth (SK-OV-3 ovarian) | growth (IGROV1 ovarian) | growth (OVCAR-3 ovarian) | growth (HS 578T breast) | growth (NCI/ADR-RES ovarian) | growth (T-47D breast) | growth (BT-549 breast) | growth (MDA-MB-435 melanoma) | growth (SW-620 colon) | growth (MCF7 breast) | growth (HCT-116 colon) | growth (HCC-2998 colon) | growth (KM12 colon)
O=C(Nc1ccccc1)c1sc(-c2ccccc2)cc1O | 70.4% | 74.4% | 119% | 94.2% | 90.9% | 106% | 92.5% | 84.1% | 92% | 93.4% | 101% | 95.8% | 90% | 102% | 78.9% | 96.5% | 101% | –
COc1ccc(NC(=O)c2sc3nc(C)c(C(O)c4ccccc4)cc3c2N)cc1 (centres undefined) | 4.79% (active) | 11.8% | 27.6% | 37.9% | 78% | 24.1% | 36.6% | 8.68% (active) | 22.8% | 10.6% | 23.9% | 65.8% | -27.8% (active) | 25.4% | 19.1% | 21.4% | 19.4% | 20.3%
Cn1c(=O)c2c(c3ccccc31)OC(N)=C(C#N)C21C(=O)c2ccccc2C1=O | 105% | 94.8% | 97.5% | 98% | 92.4% | 90.8% | 92.4% | 98.7% | 81.5% | 103% | 96.3% | 87.2% | 98.4% | 82.3% | 90% | 92.2% | 101% | –
CCOC(=O)C(=Cc1cccc(C#N)c1)C(=O)OCC | 7.73% (active) | 15.1% | 71.6% | 60.1% | 88.2% | 91.3% | 59.8% | 61.2% | 93.9% | 47.6% | 38.8% | 71.2% | 55.4% | 27.9% | 24.3% | 20.9% | 110% | –
CCN(CC)c1ccc(/C=N/NC(=O)c2ccc(Nc3ccnc(C(F)(F)F)c3)cc2)c(O)c1 | 153% | 20% | 44.6% | 32.5% | 32.4% | 10.1% | 39.3% | 44% | 64.9% | 26.3% | -2.74% (active) | -2.72% (active) | 17.5% | 41.5% | 13.9% | 23.6% | 38.3% | 24.6%
C=CC(=O)NCCOc1cccc(Nc2cc(NCCCNC(=O)C3CCC3)c(Br)cn2)c1 | -10.1% (active) | -22.8% (active) | 4.84% (active) | 2.75% (active) | -20.6% (active) | -54.4% (active) | 2.28% (active) | -25.5% (active) | -18.4% (active) | 39.5% | -10.5% (active) | -59.5% (active) | -1.47% (active) | 2.26% (active) | 1.91% (active) | 4.97% (active) | -43.7% (active) | 5.83% (active)
COc1cc2c(c(OC)c1OC)C(=O)CC(c1cccc(NC(=O)c3ccccc3Br)c1)O2 (centres undefined) | 68.4% | 58.2% | 80.1% | 117% | 90% | 108% | 102% | 96.4% | 79.5% | 91.3% | 65.7% | 98.7% | 92.5% | 97.3% | 78.2% | 75.6% | 106% | –
Fc1ccc(CNc2c3ccccc3nc3ccccc23)cc1 | 6.59% (active) | -0.445% (active) | 22.3% | 38.5% | 33.2% | 39.9% | 21.9% | 38.7% | 39.5% | 29.7% | 31.1% | 80.7% | 34.8% | 22.8% | 7.09% (active) | 12.6% | 18.3% | –
Cc1ccc(/C=C2\CN(C(=O)C(Cl)Cl)C/C(=C\c3ccc(C)cc3)C2=O)cc1 | 1.68% (active) | -19.3% (active) | 4.74% (active) | -44.6% (active) | 25% | 29% | -58.8% (active) | -97.8% (active) | 9.67% (active) | 8.57% (active) | -29% (active) | -15.3% (active) | -75.1% (active) | -66.6% (active) | -32.1% (active) | -84.6% (active) | -89.6% (active) | –
COC(=O)c1c2c(n3ccc(C)cc13)C(=O)c1ccccc1C2=O | 45.9% | 61.1% | 60.2% | 116% | 81.7% | 103% | 64.5% | 67.6% | 77.7% | 72.8% | 82% | 69.7% | 93.4% | 54.3% | 55.9% | 41.6% | 94.6% | –
CN1CCN(CCCOC(=O)c2c3c(n4ccccc24)C(=O)c2ncccc2C3=O)CC1 | -11.2% (active) | -0.22% (active) | 4.94% (active) | -4.35% (active) | -11.6% (active) | -46.4% (active) | 4.12% (active) | 0.457% (active) | -1.51% (active) | 2.37% (active) | 47.6% | 24.9% | -40.4% (active) | -57.2% (active) | -45.9% (active) | -29.5% (active) | 29.9% | –
O=C(/C=C\c1ccco1)/C=C/c1ccco1 | 103% | 99.1% | 99.8% | 95.1% | 105% | 104% | 110% | 134% | 105% | 105% | 112% | 101% | 98.3% | 103% | 101% | 105% | 101% | –
CCn1cc(CNc2ccc(C(=O)Nc3cc4cc(OC)c(OC)cc4c(C)n3)cc2)c(C)n1 | 32.8% | -0.529% (active) | 1.1% (active) | 72.9% | 25% | 86.8% | 56.1% | 33.7% | 82.7% | 13.4% | -15.4% (active) | -4.64% (active) | 48.4% | 59.9% | 30% | 25.4% | 62.2% | –
C=C1C(=O)O[C@H]2[C@H]1CC/C(COC(=O)/C=C\C(=O)NCc1ccc(Cn3c(=O)sn(-c4ccccc4)c3=O)cc1)=C\CC[C@@]1(C)O[C@@H]21 | 72.4% | 40.5% | 91.2% | 98.3% | 85% | 108% | 77.4% | 39.5% | 90.3% | 111% | 67.9% | 93.5% | 67.7% | 19.9% | 53.7% | 33.6% | 105% | –
N/C(=N\c1nc2ccccc2s1)NC(=NC1CCCCC1)NC1CCCCC1 | 8.88% (active) | -30.4% (active) | 4.41% (active) | 24.6% | 26.7% | 74.9% | 14.4% | 57.6% | 37.8% | 15% | 13.2% | 47.6% | -33.7% (active) | 0.593% (active) | -42.4% (active) | 0.368% (active) | -88.6% (active) | –
CCCCSCC(=O)c1ccccc1 | 88.3% | 106% | 94.2% | 95.2% | 100% | 81.4% | 99.3% | 99.3% | 110% | 97.9% | 95.4% | 99.9% | 106% | 105% | 98.2% | 95.2% | 100% | –
CCOC(=O)c1c(NC(=O)c2ccc(OC)cc2)sc2c(CN(C)C)c(O)ccc12 | -21.5% (active) | 15.8% | 84.2% | 90.6% | 85.2% | 99.6% | 90.7% | 106% | 88.9% | 84.5% | 77.3% | 95.5% | 68.8% | 70.4% | 70.4% | 51.3% | 23.1% | –
CCOC(=O)c1c(C)nc2c(c1N)CC(=O)N2Cc1cc(OC)c(OC)c(OC)c1 | 20.7% | 40.9% | 61.9% | 93% | 51.3% | 57.2% | 53.1% | 23.5% | 65.1% | 17.6% | 28.7% | 48.7% | 4.24% (active) | 33.4% | 26.9% | 20.5% | 65.6% | –
